From PubChem
Hits are enriched below; roughly 3.1% of the tested compounds scored in any of these assays.
TRb-SRC2 inh – TRbeta-SRC2 interaction inhibition. P10828. Potency, µM (highest dose often 106 µM), for the others: at the top dose activity change, negative = inhibition, actives largely listed as inhibitors. hit rate 0.065% among 280,000. TRbeta-SRC2 peptide binding, fluorescence polarization; receptor liganded with 1 µM T3;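 further: plate controls were bound peptide for no effect and peptide without receptor for full effect; nearly all actives have a fitted effect of over 50% in size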
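Assay buffer: 20 mM Tris-HCl, 100 mM NaCl, 10% glycerol, 1 mM EDTA, 0.01% NP-40, 1 mM DTT, 1 uM T3, 5% DMSO; TRb LBD 0.6 uM, Texas Red SRC2 20 nM; FP after 5 hr.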
Tau FP inhib – inhibitors of human tau fibril formation; Potency, µM (titrated, usually from 57.7 µM), inactives show at the highest dose activity, negative = inhibition, usual class: inhibitors; K18 P301L tau heparin fibrillization, Alexa594 FP, 6 h; hit rate 0.39% among 280,000; P10636; AID 1468; further: nearly all actives have a fitted effect of over 55% in size
Target sequence (P10636 561-689 P618L limits assumed): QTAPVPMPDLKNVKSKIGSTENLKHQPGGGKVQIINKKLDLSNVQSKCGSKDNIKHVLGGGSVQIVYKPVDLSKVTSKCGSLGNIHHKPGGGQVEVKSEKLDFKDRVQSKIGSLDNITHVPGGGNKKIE
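Read-out: fluorescence polarization of Alexa 594-labeled tau (0.24 uM), 555 nm excitation, 632 nm emission. Mixtures held 15 uM unlabeled K18 P301L, compound and 20 uM heparin, pH 7 acetate buffer, incubated 6 hr at 37 C.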
GoLoco inh red – RGS12 GoLoco-Gai1 interaction inhibition. P63096. Gai1:RGS12 GoLoco peptide FP, rhodamine, 10 min. Potency, µM (top dose mostly 61.6 µM), for inactives: at the top dose activity, negative = inhibition, actives largely listed as inhibitors. hit rate 0.44% among 230,000. AID 880; active means well fitted inhibition curve with a large enough effect, not every such curve was filed as active; inactive means no such curve, though single readings can be large or run the other way; further: nearly all actives have a fitted effect of over 30% in size
Target sequence (P63096 whole entry, looked up): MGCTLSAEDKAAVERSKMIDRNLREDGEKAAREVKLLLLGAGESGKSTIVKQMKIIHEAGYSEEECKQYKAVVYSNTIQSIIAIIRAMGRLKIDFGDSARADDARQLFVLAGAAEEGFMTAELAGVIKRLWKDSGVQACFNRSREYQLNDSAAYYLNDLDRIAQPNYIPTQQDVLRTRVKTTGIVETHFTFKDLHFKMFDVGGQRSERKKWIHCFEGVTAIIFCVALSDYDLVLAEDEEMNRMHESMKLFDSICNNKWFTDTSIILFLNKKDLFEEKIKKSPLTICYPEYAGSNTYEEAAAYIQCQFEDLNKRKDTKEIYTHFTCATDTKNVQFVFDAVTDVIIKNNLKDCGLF
Tau fibril ThT – inhibitors of human tau fibril formation, thioflavin T binding; P10636; recombinant tau K18 P301L, heparin-induced fibrillization, ThT fluorescence; Potency, µM (highest dose often 57.4 µM), for the others: at the top dose activity, negative = inhibition, usual class: inhibitors; hit rate 2.1% among 270,000; AID 1460; further: nearly all actives have a fitted effect of over 55% in size
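In this qHTS, human K18 P301L tau is incubated with compound and heparin for 6 hr at 37 C, and Thioflavin T fluorescence then reports fibril load.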
TexasRed fluor – counter-screen for TRb-SRC2 inhibitors: fluorescence interference | TRb/SRC2 Texas Red total fluorescence interference | Potency, µM (top dose mostly 106 µM), inactives show at the highest dose fluorescence change, negative = quenching | hit rate 0.29% among 280,000 | AID 1479; active means well fitted curve in either direction with a large enough effect; inconclusive means small, poorly fitted or top-dose-only effect
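Human TRb ligand-binding domain at 0.6 uM with 20 nM Texas Red SRC2 peptide in Tris buffer containing 1 uM T3 and 5% DMSO, incubated with compound 5 h at ambient temperature. Total fluorescence (555/632 nm) calculated as parallel + 2 × perpendicular.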
Tau fluor cs – counter-screen for tau fibril formation inhibitors | hit rate 0.93% among 280,000 | AID 1463 | tau K18 P301L (four-repeat tau fragment) Alexa594 fluorescence, heparin fibrillization | Potency, µM (series often up to 57.7 µM), inactives show at the top dose activity change, negative = decrease; further: nearly all actives have a fitted effect of over 55% in size
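Human K18 P301L tau (15 uM unlabeled plus 0.24 uM Alexa 594-labeled, final) in 100 mM sodium acetate pH 7 was mixed with compound and 20 uM heparin and incubated 6 hr at 37 C.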
* marks the source's active call; other numbers are inactive results; ? = inconclusive; nt = not tested or not shown; [ ] = remark or other dose. Unless noted, the call rests on the fitted dose curve; in most records, active means well fitted curve in the direction sought with a large enough effect; inconclusive means small, poorly fitted or top-dose-only effect, or another doubt; inactive means no such curve, though single readings can be large; an effect the other way counts as inactive or inconclusive. Unless noted, on the % scale 0 is the no-effect control and ±100 the full control effect; potency means the concentration at half of the fitted maximal effect.

SMILES	TRb-SRC2 inh	Tau FP inhib	GoLoco inh red	Tau fibril ThT	TexasRed fluor	Tau fluor cs
CN1CCc2c(sc3c2C(=O)NC(c2ccc(-c4cccc(Cl)c4)o2)N3)C1 (stereo not drawn)	1%	?	139%	2.2µM*	10%	-14%
CCOc1ccc(NC2=C(Cl)C(=O)N(Cc3ccccc3)C2=O)cc1	1%	1%	nt	-8%	0%	-8%
CCOc1ccc(NC(=O)c2c(Nc3ccccc3C)sc(C(=O)c3ccc(Cl)cc3)c2N)cc1	6%	3%	nt	?	2%	?
COc1cc(/C=N/N2C(=O)CSC2=S)ccc1O	9%	-6%	136%	14µM*	7%	-20%
COc1ccc(C(=O)N/N=C(\C)c2ccc3c(c2)C2C=CCC2C(c2ccccc2)N3)cc1 (stereo not drawn)	5%	-4%	-5%	13µM*	4%	?
CCC(=O)N1CCc2cc(S(=O)(=O)CCC(=O)NCc3ccc(F)cc3)ccc21	0%	-4%	nt	-4%	-1%	-17%
COc1ccc(NC(=O)Nc2ccc(N(C)C)cc2)cc1	-1%	10%	-13%	13µM*	-5%	?
Fc1ccc(/C=N/NC2=Nc3cccc4cccc2c34)cc1	9%	6%	59%	2.2µM*	-2%	?
CCc1ccc2occ(CC(=O)Nc3c(C(=O)Nc4ccc(Cl)cc4)oc4ccccc34)c2c1	-5%	?	nt	-2%	?	?
Cc1cc(Cl)ccc1N=c1ssnc1Cl	-13%	22µM*	4%	14µM*	1%	-27%
CSc1ccccc1NC(=O)CN(C)C(C)C(=O)Nc1ccc(C#N)cc1 (stereo not drawn)	-4%	-4%	17%	-6%	-4%	-18%
CC1=CC(=O)c2c(O)ccc(O)c2C1=O	-23%	?	25µM*	?	22µM*[quencher]	?
Cc1ccc(C2C(C#N)=C(N)Oc3c2sc2ccccc32)o1 (stereo not drawn)	2%	?	66%	14µM*	3%	?
Cc1ccc(NC(=O)/C(C#N)=C(\N)C(Cl)(Cl)Cl)nc1	-1%	?	3.5µM*	25µM*	2%	-22%
Cc1cccc(N2CCN(S(=O)(=O)c3ccc(S(=O)(=O)N4CCCC4)cc3)CC2)c1C	-2%	0%	2%	-4%	1%	-2%
COc1ccc(-c2nc(SCC(=O)Nc3ccc4c(c3)OCO4)c(-c3ccc(F)cc3)[nH]2)cc1OC	0%	3%	nt	1%	-2%	?
Cc1[nH][nH]c(=O)c1C(c1ccc(-c2cccc(C(=O)O)c2)o1)c1c(C)[nH][nH]c1=O	-22%	?	-11%	14µM*	-4%	-26%
O=C1Nc2ccc(Br)cc2C12NNc1ccccc1O2 (stereo not drawn)	-3%	15%	5%	8.9µM*	-10%	7.1µM*[quencher]
CCN(C(=O)c1nn(C)c2c1CSc1ccccc1-2)c1cccc(C)c1	1%	-6%	nt	0%	-1%	-5%
COc1ccc(/C=C/C(=O)c2ccc(Cl)s2)cc1O	-2%	?	-12%	7.9µM*	-6%	?
CC(Sc1nnnn1-c1ccc(O)cc1)c1nc2ccccc2c(=O)[nH]1 (stereo not drawn)	-1%	-1%	7%	2%	-2%	-6%
CN1/C(=C/c2cc[n+](C)c3ccccc23)C=Cc2ccccc21	4%	?	60%	7.1µM*	0%	-30%
COC(=O)/C(=C1/Oc2cc(C)oc(=O)c2S1)C(F)(F)F	-2%	?	-4%	8.9µM*	-9%	-21%
C[n+]1cccc(C(=O)NCC2CCCO2)c1 (stereo not drawn)	-4%	4%	1.8µM*	4%	-1%	7%
CC1CN(C(=O)COC(=O)c2c(Cl)cccc2Cl)CC(C)O1 (stereo not drawn)	-4%	3%	11%	-5%	-2%	3%
Cc1ccsc1/C=N/N=C1\C(=O)Nc2ccccc21	3%	9%	16%	14µM*	0%	?
